Experimental data taken from PubChem BioAssay (NCI).
Compounds without any hit were thinned out: in the full panel of roughly 83,000, 20% have a hit.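 In brief: 96-well plates, 48 h treatment, single concentration, percent growth endpoint.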 Values without a mark were called inactive. Active and inactive are the calls of the source. How the source made its calls: active means growth percent below 10; inactive means the rest.

Key:
Experiment in all cases: NCI-60 one-dose screen, 48 h (100 = growth as untreated, 0 = no growth, -100 = all killed)
Conditions in all cases: 10 µM unless noted
NCI-H23 lung = tested on: NCI-H23 lung
NCI-H226 lung = tested on: NCI-H226 lung
NCI-H322M lung = tested on: NCI-H322M lung
HOP-62 NSCLC = tested on: HOP-62 NSCLC
NCI-H460 lung = tested on: NCI-H460 lung
HOP-92 NSCLC = tested on: HOP-92 NSCLC
NCI-H522 lung = tested on: NCI-H522 lung
A549/ATCC NSCLC = tested on: A549/ATCC NSCLC
786-0 renal = tested on: 786-0 renal
COLO 205 colon = tested on: COLO 205 colon
DU-145 prostate = tested on: DU-145 prostate
K-562 leukemia = tested on: K-562 leukemia
MALME-3M melanoma = tested on: MALME-3M melanoma
MDA-MB-231 breast = tested on: MDA-MB-231 breast
RXF 393 renal = tested on: RXF 393 renal
SF-268 CNS = tested on: SF-268 CNS
SF-295 CNS = tested on: SF-295 CNS
SF-539 CNS = tested on: SF-539 CNS
UACC-257 melanoma = tested on: UACC-257 melanoma
M14 melanoma = tested on: M14 melanoma

Row | Compound | growth (NCI-H23 lung) | growth (NCI-H226 lung) | growth (NCI-H322M lung) | growth (HOP-62 NSCLC) | growth (NCI-H460 lung) | growth (HOP-92 NSCLC) | growth (NCI-H522 lung) | growth (A549/ATCC NSCLC) | growth (786-0 renal) | growth (COLO 205 colon) | growth (DU-145 prostate) | growth (K-562 leukemia) | growth (MALME-3M melanoma) | growth (MDA-MB-231 breast) | growth (RXF 393 renal) | growth (SF-268 CNS) | growth (SF-295 CNS) | growth (SF-539 CNS) | growth (UACC-257 melanoma) | growth (M14 melanoma)
1 | C/C(=C\c1cc(C(F)(F)F)nn1CCNC(=O)OC(C)(C)C)[C@@H]1C[C@@H]2O[C@]2(C)CCC[C@H](C)[C@H](O)[C@@H](C)C(=O)C(C)(C)[C@@H](O)CC(=O)O1 | 59.2% | 77.4% | 72.3% | 78.8% | 30.5% | 66.4% | 63.5% | 54.3% | 67.8% | 30.6% | 63.2% | 31.9% | 70% | 58.8% | 53.2% | 60.4% | 75.5% | 57.5% | 83.5% | 50.1%
2 | Oc1c(O)c(Cl)c(Cl)c(Cl)c1Cl | 26.7% | 36.8% | 44.5% | 40.1% | 15.4% | 1.08% (active) | -19.6% (active) | 20.5% | 57.2% | 69.8% | 47.5% | 24.2% | 64.7% | 44.8% | 7.31% (active) | 24.2% | 9.55% (active) | 20.9% | -9.22% (active) | 39.6%
3 | Cc1ccccc1NC(=NCCCN1CC1)Nc1ccccc1C | 97.7% | 83.1% | 97.6% | 119% | 81.7% | 77.2% | 84.9% | 86.4% | 100% | 102% | 90.1% | 94% | 105% | 64.4% | 85.3% | 86.5% | 103% | 109% | 103% | 91.3%
4 | COc1ccc(/C(C)=C(\c2ccc(OCCN3CCOCC3)cc2)c2ccc(OC(=O)Cc3ccccc3)cc2)cc1 | 95.1% | 110% | 111% | 108% | 110% | 105% | 94.9% | 94.3% | 104% | 109% | 102% | 91% | 104% | 109% | 111% | 100% | 108% | 112% | 109% | 104%
5 | CCN(CCO)C(Cc1ccccc1)c1ccccc1 (stereo not given) | 93.1% | 101% | 106% | 96.5% | 104% | 100% | 87.9% | 103% | 105% | 102% | 105% | 107% | 96.5% | 101% | 106% | 101% | 95.5% | 106% | 114% | 89%
6 | CCN1C(=O)C(=C/C=C/c2ccccc2)C(=O)N(CC)C1=O | 95.5% | 94.5% | 104% | 97.8% | 77.8% | 116% | 73.3% | 101% | 106% | 93.8% | 76.4% | 79.4% | 82.5% | 86.4% | 109% | 72.5% | 105% | 109% | 93.9% | 82.5%
7 | COc1ccc(C/C(C)=C(\c2ccc(OCCN3CCOCC3)cc2)c2ccc(OC(=O)Cc3ccccc3)cc2)cc1 | -18.3% (active) | -26.6% (active) | -8.3% (active) | -74.1% (active) | -73.3% (active) | -76.7% (active) | -87.6% (active) | 0.132% (active) | -94.7% (active) | -90.1% (active) | 9.74% (active) | -24.7% (active) | -79.5% (active) | -48.4% (active) | -83.3% (active) | -21.3% (active) | -57.6% (active) | -85.4% (active) | -89.2% (active) | -66.9% (active)
8 | NC1CC2CCCCC2CC1(O)c1ccccc1 (stereo not given) | 94.7% | 92.2% | 103% | 106% | 103% | 88.6% | 97.8% | 99.3% | 99.6% | 106% | 103% | 92.4% | 96.1% | 99.8% | 101% | 102% | 114% | 99.1% | 98% | 100%
9 | CO[C@H](C(=O)O)[C@@H]1Cc2cc3cc(OC4CC(OC5CC(O)C(O)C(C)O5)C(O)C(C)O4)c(C)c(O)c3c(O)c2C(=O)[C@H]1OC1CC(OC2CC(OC3CC(C)(O)C(O)C(C)O3)C(O)C(C)O2)C(O)C(C)O1 (stereo not given in full) | -0.124% (active) | 0.862% (active) | 21.6% | 20.7% | 11.2% | 24.7% | -3.78% (active) | 13.7% | 10.3% | -12.5% (active) | 21.5% | 11.8% | -10.4% (active) | 19.9% | -57.1% (active) | 29.3% | 11.2% | -23.1% (active) | 7.77% (active) | -8.35% (active)
10 | CC(C)(C)C(=O)OCOP(=O)(OCOC(=O)C(C)(C)C)C1CCCN(O)C1=O (stereo not given) | -13.4% (active) | -1.39% (active) | 14.7% | 18.2% | 1.85% (active) | 7.23% (active) | -7.58% (active) | 10.8% | 12.4% | -16.8% (active) | 20% | 8.42% (active) | 12.3% | 5.67% (active) | -9.35% (active) | 4.35% (active) | 54% | 27.4% | 18.9% | 26.6%
11 | CC(=O)Nc1ccc(NC(=O)c2ccc([As](O)O)cc2)cc1 | 103% | 116% | 118% | 131% | 104% | 112% | -2.06% (active) | 114% | 107% | 108% | 108% | 33.1% | 113% | 88.3% | 47.6% | 109% | 118% | 88.8% | 104% | 101%
12 | COc1ccc(Nc2ccc([N+](=O)[O-])cc2[N+](=O)[O-])cc1CN(CCCl)CCCl | 18.4% | 39.7% | 45.8% | 35.8% | 7.13% (active) | 39.2% | 21.1% | 33.5% | 18.4% | 38% | 35.8% | 24.4% | 55.1% | 44.1% | -1.08% (active) | 24.9% | 37.6% | 15.9% | 62.9% | 46.7%
13 | O=C1OCCC1Br (stereo not given) | 103% | 103% | 97.7% | 105% | 105% | 85.6% | 83.9% | 99.8% | 106% | 120% | 106% | 80.9% | 97.8% | 103% | 114% | 108% | 105% | 95.6% | 83% | 109%
14 | N/C(=N\N=C\c1ccc(-c2ccccc2)cc1)N[N+](=O)[O-] | 41% | 73.6% | 52.7% | 38.2% | 16.4% | 51.6% | 18.2% | 38.4% | 40.6% | 24.9% | 33.4% | 14.9% | 43.7% | 66.5% | -4.68% (active) | 49.1% | 7.55% (active) | 9.43% (active) | 65.3% | 25.8%
15 | CC(=O)OC1CCC2(C)C(CCC3C2CC(=O)C2(C)C3CC(Sc3ccc(N(CCCl)CCCl)cc3)C2C(C)=O)C1 (stereo not given) | 97.3% | 83.7% | 104% | 108% | 32.5% | 109% | 83% | 55.6% | 82.6% | 9.14% (active) | 100% | 7.43% (active) | 139% | 85.6% | 107% | 85.9% | 67.6% | 13.7% | 90.3% | 81%
